Test [1] can be described thus: qHTS drug screen for cell cycle checkpoint inhibitors in PARPi-resistant BRCA-mutant ovarian cancer cell lines. (AID 1963452; calls by dose curve; further: potency means the concentration at half of the fitted maximal effect). The following applies: PEO1/OlaR viability, CellTiter-Glo luminescence, 96 h; for Z-AUC: stronger effect = lower value. In outline:
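PEO1, PEO4 and PEO1/OlaR ovarian cancer cells, 600 per well, exposed 96 h at 37C to a dilution series. Viability read by CellTiter-Glo luminescence, normalized to DMSO and empty wells; activity summarized as Z-AUC.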
(Quantitative high-throughput screening tests each substance at several concentrations.)

Test [2] is described as follows: Dual reporter qHTS for agonist of Pregnane X Receptor (hPXR) against the NCATS DSHEA and TCM libraries: Fluorescence readout (AID 1920058). Further: 0% is about no effect. To be noted: PXR dual reporter cells; series mostly up to 40 µM. In outline: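 Fluorescence read-out for cell viability: CellTiter-Fluor, 1 h at 37 °C, Ex/Em 405/540 nm. This followed ~24 h treatment of hPXR-Luc HepG2 cells with substances in agonist mode.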

For test [3], the target named is Nuclear receptor subfamily 1 group I member 2 (Homo sapiens) (UniProt O75469). The test can be described thus: Dual reporter qHTS for agonist of Pregnane X Receptor (hPXR) against the NCATS DSHEA and TCM libraries: Luminescence readout (AID 1920059). Further: 0% is about no effect. The following applies: hPXR dual reporter cells, luciferase luminescence agonist; series mostly up to 40 µM. The method, boiled down: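 Luminescent PXR reporter read (ONE-Glo) after a CellTiter-Fluor viability read, following 24 h, 37C treatment of HepG2 cells stably carrying hPXR-Luc.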

For test [4] the target is unchanged. The test can be described thus: Dual reporter qHTS for antagonist of Pregnane X Receptor (hPXR) against the NCATS DSHEA and TCM libraries: Luminescence Readout (AID 1920060). Further: 0% is about no effect. To be noted: hPXR dual reporter cells, luciferase luminescence, antagonist mode; series mostly up to 40 µM. In outline: (§1)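 Antagonist mode: rifampicin 2 uM final co-added with compounds to hPXR-LucHepG2 cells for 24 h at 37C. Viability by CellTiter-Fluor, Ex/Em 405/540 nm, 1 h; reporter by ONE-Glo luminescence.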

The nature of test [5]: Dual reporter qHTS for antagonist of Pregnane X Receptor (hPXR) against the NCATS DSHEA and TCM libraries: Fluorescence Readout (AID 1920061). Further: 0% is about no effect. To be noted: PXR dual reporter cells, antagonist mode; series mostly up to 40 µM. The method, boiled down:
as §1

Test [6] in a line: qHTS profiling for inhibitors of Plasmodium falciparum proliferation (AID 504749).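 Further: 0% = DMSO vehicle and full inhibition = artemisinin control; nearly all actives have a fitted effect of over 60% in size.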 To be noted: P. falciparum in erythrocytes, SYBR Green DNA, 72 h, at 28.7 µM (top of the series). The method, boiled down:
(§2)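 In a 72 h erythrocytic culture (37 C, humidified, 5% CO2) at 2.5% hematocrit and 0.3% starting parasitemia, compounds were tested; SYBR Green I in detergent lysis buffer stained parasite DNA overnight.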

For the next test, the system named is 3D7. The test is described as above. The following applies: P. falciparum in erythrocytes, SYBR Green DNA, 72 h; series mostly up to 28.7 µM. The method, boiled down: as §2
The next test deals with 7G8. Described as above. The following applies: P. falciparum in erythrocytes, SYBR Green DNA, 72 h; series mostly up to 28.7 µM. In outline:
as §2

In a further test the test system is AA1029. Described as above. The following applies: P. falciparum in erythrocytes, SYBR Green DNA, 72 h; series mostly up to 28.7 µM. The method, boiled down: as §2
The subject of a further test is AS120. The test is described as above. The following applies: P. falciparum in erythrocytes, SYBR Green DNA, 72 h; series mostly up to 28.7 µM. The method, boiled down: as §2
The subject of a further test is ATS189. The test is described as above. The following applies: P. falciparum in erythrocytes, SYBR Green DNA, 72 h; series mostly up to 28.7 µM. The method, boiled down: as §2
The next test concerns ATS95. The description is as above. The following applies: P. falciparum in erythrocytes, SYBR Green DNA, 72 h; series mostly up to 28.7 µM. In outline: as §2
The subject of another test is C2A. Described as above. To be noted: P. falciparum in erythrocytes, SYBR Green DNA, 72 h; series mostly up to 28.7 µM. In outline:
as §2

The test system of the next test is CP185. The description is as above. To be noted: P. falciparum in erythrocytes, SYBR Green DNA, 72 h; series mostly up to 28.7 µM. The method, boiled down:
as §2

The subject of another test is CP191. Described as above. To be noted: P. falciparum in erythrocytes, SYBR Green DNA, 72 h; series mostly up to 28.7 µM. The method, boiled down: as §2
The next test has as its system CP192. Described as above. The following applies: P. falciparum in erythrocytes, SYBR Green DNA, 72 h; series mostly up to 28.7 µM. In outline:
as §2

Another test concerns CP194. Described as above. To be noted: P. falciparum in erythrocytes, SYBR Green DNA, 72 h; series mostly up to 28.7 µM. In outline:
as §2

The next test concerns CP201. Described as above. The following applies: P. falciparum in erythrocytes, SYBR Green DNA, 72 h; series mostly up to 28.7 µM. The method, boiled down: as §2
The subject of another test is CP211. Described as above. The following applies: P. falciparum in erythrocytes, SYBR Green DNA, 72 h; series mostly up to 28.7 µM. The method, boiled down: as §2
The next test has as its system CP203. Described as above. The following applies: P. falciparum in erythrocytes, SYBR Green DNA, 72 h; series mostly up to 28.7 µM. The method, boiled down:
as §2

Setting [7] is: measured here: PEO1 parental Z-AUC.

Inconclusive results are not listed. Active and inactive are the calls of the source. Unless noted, the call rests on the fitted dose curve; in most records, active means well fitted curve in the direction sought with a large enough effect; inconclusive means small, poorly fitted or top-dose-only effect, or another doubt; inactive means no such curve, though single readings can be large; an effect the other way counts as inactive or inconclusive. Where a SMILES comes first, the peptide text is derived from it. Bridges are numbered along the chain shown (N, C = ends). [ ]: non-standard residue; d: D form. The star is where a group is joined. X1 = CCC(C)C(N)C1=NC(C(=O)*)CS1; dOrn = NCCC[C@@H](N)C(=O)O

Nuclear receptor subfamily 1 group I member 2 (Homo sapiens), sequence (O75469 whole entry, looked up): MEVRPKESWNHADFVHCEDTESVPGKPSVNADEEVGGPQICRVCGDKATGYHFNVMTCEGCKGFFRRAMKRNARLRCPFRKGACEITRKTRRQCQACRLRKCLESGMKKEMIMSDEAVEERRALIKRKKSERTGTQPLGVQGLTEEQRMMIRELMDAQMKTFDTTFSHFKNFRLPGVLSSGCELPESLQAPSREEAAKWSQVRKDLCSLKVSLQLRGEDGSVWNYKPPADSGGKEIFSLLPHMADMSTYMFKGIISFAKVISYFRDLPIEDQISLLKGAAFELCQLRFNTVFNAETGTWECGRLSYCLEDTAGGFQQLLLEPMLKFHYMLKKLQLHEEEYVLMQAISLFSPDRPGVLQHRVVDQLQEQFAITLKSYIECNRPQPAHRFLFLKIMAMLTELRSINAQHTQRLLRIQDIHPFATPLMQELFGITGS

`CCCCC(=O)OCC(=O)[C@]1(O)Cc2c(O)c3c(c(O)c2[C@@H](O[C@H]2C[C@H](NC(=O)C(F)(F)F)[C@H](O)[C@H](C)O2)C1)C(=O)c1c(OC)cccc1C3=O`: the Potency in test [1] was 549 nM (active). In addition, the Z-AUC in test [1] (setting [7]) is -2.19; in [1] (measured here: PEO4 Z-AUC), -1.93.
In the case of `CCC(C)C(N)C1=NC(C(=O)N[C@@H](CC(C)C)C(=O)N[C@H](CCC(=O)O)C(=O)N[C@H](C(=O)N[C@H]2CCCCNC(=O)[C@H](CC(N)=O)NC(=O)[C@@H](CC(=O)O)NC(=O)[C@H](Cc3cnc[nH]3)NC(=O)[C@@H](Cc3ccccc3)NC(=O)[C@H]([C@@H](C)CC)NC(=O)[C@@H](CCCN)NC2=O)[C@@H](C)CC)CS1` (some centres not stated) (X1-L[dE]IK[dOrn]I[dF]H[dD]N; lactam 4-C), the results for the Z-AUC in [1], in [1] (setting [7]) and in test [1] (measured here: PEO4 Z-AUC) were 0.134 (inactive), 1.01 and 0.703, respectively.
The like results for `CCNC(=O)CCC/C=C\C[C@@H]1[C@@H](/C=C/C(O)CCc2ccccc2)[C@@H](O)C[C@@H]1O` (some centres not stated) were, in that order, 1.72 (inactive), 1.41 and 1.49.
In the same order, the values of `CC(C)N(C[C@H]1O[C@@H](n2cnc3c(N)ncnc32)[C@H](O)[C@@H]1O)C1CC(CCc2nc3ccc(C(C)(C)C)cc3[nH]2)C1` (some centres not stated) are 1.59 (inactive), 1.75 and 1.7.
Regarding `O=C(c1ccc(NS(=O)(=O)c2cccc3cccnc23)cc1)N1CCN(CC2CC2)CC1`, the Z-AUC in test [1] is -0.157 (inactive); in test [1] (setting [7]) it was -0.299; in test [1] (measured here: PEO4 Z-AUC), -0.11.
In the same order, the values of `Cc1nn(C)c(COc2ccc(N3CCN(S(=O)(=O)N(C)C)CC3)cc2)c1-c1cccc2c(CCCOc3cccc4ccccc34)c(C(=O)O)n(CCN3CCOCC3)c12` are 0.0442 (inactive), 0.77 and 0.53.
For `CN(NC(=O)CC(=O)NN(C)C(=S)c1ccccc1)C(=S)c1ccccc1`, the Z-AUC in test [1] is 1.67 (inactive); in [1] (setting [7]), 1.08; in test [1] (measured here: PEO4 Z-AUC), 1.36.
As to `Cc1c(C)c2c(c(C)c1O)CC[C@@](C)(CCC[C@H](C)CCC[C@H](C)CCCC(C)C)O2`, the compound was called inactive in test [2], in test [3], in [4] and in test [5]. In addition, the figures for the activity, negative = inhibition in test [6] (parasite line A) and in [6] (parasite line B) were -10.2% (inactive) and -2.69% (inactive), respectively. The Potency entry in the test on 3D7, in the test on 7G8, in the test with AA1029, with AS120, in the test on ATS189 and in the test on ATS95 was “inactive” in each case. Besides, the Potency entry with C2A, in the test on CP185, in the test with CP191, in the test with CP192, in the test with CP194 and with CP201 was “inactive” each time. In the test with CP211, the Potency result was “inactive”.
Consider `NCc1ccc(OCCCc2sc(-c3ccc4c(c3)/C(=N/Nc3nc5ccccc5s3)CCC4)nc2C(=O)O)cc1`, for which the Z-AUC in test [1] is 1.02 (inactive); in test [1] (setting [7]), 1.09; in test [1] (measured here: PEO4 Z-AUC) it was 0.501.
The like results for `CN(C)c1cccc(-c2c3c(=O)n(-c4ccccc4Cl)[nH]c3cc(=O)n2C)c1` were, in that order, -0.625 (inactive), -0.313 and -0.353.
In the same order, the values of `Nc1ccn([C@@H]2C(F)=C(CO)[C@@H](O)[C@H]2O)c(=O)n1` are 0.41 (inactive), -0.156 and -0.408.
In the same order, the values of `CC1(C)O[C@@H]2C[C@H]3[C@@H]4CCC5=CC(=O)C=C[C@]5(C)[C@H]4[C@@H](O)C[C@]3(C)[C@]2(C(=O)CO)O1` are 0.315 (inactive), 1.46 and 0.804.
On to `N#Cc1ccnc(N2C(=O)CC[C@H]2C(=O)N(c2cncc(F)c2)[C@H](C(=O)NC2CC(F)(F)C2)c2ccccc2Cl)c1`, for which the figures for the Z-AUC in test [1], in test [1] (setting [7]) and in [1] (measured here: PEO4 Z-AUC) were 1.18 (inactive), 1.11 and 1.26, respectively.
As for `CCCCCCCC(=O)O`, the compound was classed as inactive in test [2], in [3], in test [4] and in test [5]. The results for the activity, negative = inhibition in test [6] (parasite line A) and in test [6] (parasite line B) were 5.42% (inactive) and 9% (inactive), respectively. The Potency result in the test with 3D7, in the test on 7G8, with AA1029, with AS120, with ATS189 and in the test on ATS95 was “inactive” each time. The Potency entry with C2A, in the test on CP185, in the test on CP191, with CP192, in the test with CP194 and in the test with CP201 was “inactive” in each case. In addition, the Potency result in the test with CP203 and in the test on CP211 was “inactive” throughout.
For `C[C@H]1[C@H](C)CC[C@]2(C(=O)O)CC[C@]3(C)C(=CC[C@@H]4[C@@]5(C)C[C@@H](O)[C@H](O)[C@@](C)(CO)[C@@H]5CC[C@]43C)[C@H]12`, the compound was classed as inactive in test [2], in [3], in test [4] and in [5].
Turning to `O=C(NCC(=O)N1CC[C@H](NC2CCC(O)(c3ccc(-c4ncccn4)cn3)CC2)C1)c1cccc(C(F)(F)F)c1` (some centres not stated), the Z-AUC was -0.56 (inactive) in [1], -0.577 in [1] (setting [7]) and -0.816 in test [1] (measured here: PEO4 Z-AUC).
The like results for `O=C(C1CC1)N1CC[C@@H](Cc2n[nH]c(=O)n2-c2ccc(-c3ccc4occc4c3)cc2)C1` were, in that order, 1.31 (inactive), 0.792 and 0.425.
The like results for `CO[C@@H]1COCC[C@@H]1N[C@@H]1CC[C@@](C(=O)N2CCc3ncc(C(F)(F)F)cc3C2)(C(C)C)C1` were, in that order, 0.278 (inactive), 1.21 and 1.12.
`Cc1c(-c2ccnn2C)cc(C(=O)NCc2ccc(S(C)(=O)=O)cn2)c(=O)n1-c1cccc(C(F)(F)F)c1`: the Z-AUC was -0.519 (inactive) in test [1], -0.353 in [1] (setting [7]) and -0.364 in test [1] (measured here: PEO4 Z-AUC).
Regarding `CCCCN(CCCC)C(=O)CN1C[C@H](c2ccc3c(c2)OCO3)[C@@H](C(=O)O)[C@@H]1c1ccc(OC)cc1`, the Z-AUC in [1] was 0.882 (inactive); in test [1] (setting [7]), 0.661; in [1] (measured here: PEO4 Z-AUC), 0.129.
The like results for `COc1ccc2cc(OCC3(C(=O)O)CN(C(=O)c4ccc(F)cc4)C3)ccc2c1` were, in that order, -0.285 (inactive), -0.144 and 0.261.
As for `CC1=C(/C=C/C(C)=C/C=C/C(C)=C/C=C/C=C(C)/C=C/C=C(C)/C=C/C2=C(C)CCCC2(C)C)C(C)(C)CCC1`, the compound was called inactive in test [2], in test [3], in [4] and in [5]. For the same compound, the activity, negative = inhibition in [6] (parasite line A) is 0.195% (inactive); in test [6] (parasite line B) it was -0.801% (inactive). Moreover, the Potency entry in the test with 3D7, with 7G8, in the test with AA1029, with AS120, with ATS189 and with ATS95 was “inactive” each time. Moreover, the Potency result in the test with C2A, in the test with CP185, in the test with CP191, in the test with CP192, with CP194 and in the test with CP201 was “inactive” each time. Moreover, the Potency entry in the test with CP203 and in the test on CP211 was “inactive” throughout.

The record behind these values is PubChem BioAssay (NCATS).
